Screening results from PubChem BioAssay.
The entries come from a sample that favours hits as a whole.
Pf apPOL inh = Pf-apPOL DNA polymerase inhibition | hit rate 0.25% among 210,000 | Recombinant Pf-apPOL, molecular beacon fluorescence, 1.5 h | inhibition, % at 10 µM
mHTT-CaM PPI inh = disrupts binding of mutant huntingtin to calmodulin. hit rate 3.6% among 190,000. P42858. inhibition, % at 15 µM. AlphaScreen His-mHTT/GST-CaM binding, luminescence
Hits are given with their value; 0 = inactive; - = no result given; ! = not active in a repeat. No stated cut-off is given here; in the data, active means inhibition above about 50%; inactive means the rest.

SMILES	Pf apPOL inh	mHTT-CaM PPI inh
O=C(Nc1ccc(S(=O)(=O)Nc2nccs2)cc1)Nc1ccc(Cl)c(Cl)c1	0	78
CCOc1ccc(CN2CCc3nc(Nc4ccc5c(c4)OCCO5)ncc3C2)cc1OC	0	53
O=C(Cc1cccs1)Nc1nnc(C2CC(=O)N(c3ccccc3)C2)o1 (centres undefined)	0	60
C=C(C)COc1ccc(-c2[nH]ncc2Oc2ccccc2OCC)c(O)c1	0	66.5
c1ccc(CNCCN2CCNCC2)nc1	0	100
Cc1cccc(C(=O)N2CCC(c3nc(CNC(=O)C4CC4)cs3)CC2)c1	0	0
Cc1[nH]c2ccccc2c1C(Nc1ccccc1F)c1ccccn1 (centres undefined)	0	0
Cc1nc2c(C(=O)NCc3ccccc3)c[nH]n2c(=O)c1Cc1ccccc1Cl	0	0
COc1cccc(C2=NC(C(C)C)NC(c3cc(Cl)ccc3O)C2)c1 (centres undefined)	0	52.0
O=C(C1CC1)N(Cc1cc(-c2ccc(F)cc2)on1)C1CC1	0	0
O=C(Nc1ccc(N2CCOCC2)cc1)C1CCc2sc(C(=O)N3CCCC3)cc2C1 (centres undefined)	0	0
CC(C)Oc1ccc(CN2CCc3nc(Nc4ccc5c(c4)OCCO5)ncc3C2)cc1	0	72
O=S(=O)(c1cccs1)n1cnc2ccccc21	0	0
CC1(C(=O)Nc2ccc(Cl)cc2F)Oc2cccnc2NC1=O (centres undefined)	0	0
O=C(Nc1ccc(F)cc1)c1ccc(C(=O)Nc2ccc(F)cc2)cc1	0	0
Oc1cc(Cl)c(Cl)c(Cl)c1O	-	0
O=C1C2CC(Br)C(Br)CC2C(=O)N1CC1CCCO1 (centres undefined)	0	0
COc1ccc(/C=C2/C(=O)N(c3ccc(Cl)c(Cl)c3)N=C2C)cc1Br	0	0
O=C(c1ccc(Cl)cc1)N1CCN(c2ccc(Cl)cc2[N+](=O)[O-])CC1	0	0
NC(=NOC(=O)c1ccccc1)c1csc(-c2cccnc2)n1	0	-
CCCC(C(=O)O)N1C(=O)C(=CC=Cc2ccco2)SC1=S (centres undefined)	92	84
CC(=O)N(C)CC(=O)N1N=C(c2ccc(C)c(C)c2)CC1c1ccc(C)cc1 (centres undefined)	0	58.4
O=C(Nc1ccccc1)c1ccccc1	0	-
O=C(NC1CCCC1)c1cc2n(n1)CCCN(Cc1ccccc1)C2=O	0	0
O=C1C(=O)N(C(c2ccccc2)c2ccccc2)c2ccccc21	0	92.4
SMILES	Pf apPOL inh	mHTT-CaM PPI inh
COCC(=O)N1CCc2cn(CC(C)C)c3cccc(c23)C1	0	76
CC12CCC3C(CCC4CCCCC43C)C1CC(c1nc3ccccc3[nH]1)=C2O (centres undefined)	0	0
O=C(Cc1ccccc1)Nc1cc(NC(=O)c2ccco2)ccc1Cl	0	0
O=C(c1ccoc1)N1CCC(n2c(-c3ccco3)nc3cccnc32)C1 (centres undefined)	0	0
COC(=O)c1ccc(Cn2nc(-c3ccc(Cl)cc3)ccc2=O)cc1	0	0
N#Cc1nc(COc2ccccc2Cl)oc1N1CCCCC1	0	0
COc1ccc(O)c(C(=O)CC(=O)c2ccccc2C)c1	0	62
CSc1scc2c1C(=O)C(=CN(C)C)CC2	93.0	-
Cc1c(Cl)cccc1NC(=O)N1CC(C)Oc2ccccc21 (centres undefined)	0	0
CCOc1ccc(NC(=O)c2ccc(Cl)cc2Cl)c([N+](=O)[O-])c1	0	0
Cc1ccccc1C(=O)Nc1cccc(N=Cc2cc([N+](=O)[O-])cc([N+](=O)[O-])c2O)c1	0	0
C=CCOc1ccc(C(Nc2ccccn2)c2ccc3ccc(C)nc3c2O)cc1 (centres undefined)	0	67.0
CC(=O)c1cc(C#N)c(SCC(=O)c2ccc(Cl)cc2)nc1C	0	0
Cn1c(C(=O)N2CCC(N3CCCCC3)CC2)cc2c1CCN(Cc1ccccc1)C2	0	0
O=C(Nc1ccc2nc(-c3ccco3)c(-c3ccco3)nc2c1)N1CCN(c2ccccn2)CC1	0	66
NCCNC(=O)c1c(O)c2cccc3c2n(c1=O)CC3	0	0
Cc1ccc(C)c(N2CCN(C(=O)C3CCC3)CC2)c1	0	0
Cc1cc(O)c2c(c1)OC(=Cc1ccc(Br)cc1)C2=O	0	0
COc1ccc(C=C2Oc3cc(OCC(=O)c4ccc(F)cc4)ccc3C2=O)cc1OC	0	0
CC1(C)CC(=O)C2=C(C1)Nc1nnnn1C2c1ccccc1Cl (centres undefined)	0	0
O=C(Nc1cc(F)cc(F)c1)C1CCN(c2nccnc2Oc2ccccc2)CC1	0	0
CCOc1ccc2c(c1)-c1c(ssc1=S)C(C)(C)N2	-	51.2
O=C(CSC1CCCC1)NCCOc1ccc(-c2ccccn2)nn1	0	100
COc1ccc(CCN2C(=S)NC3c4cc([N+](=O)[O-])ccc4OC2(C)C3C)cc1OC (centres undefined)	0	61
O=C(c1ccc(F)cc1)N1CCC(CCNS(=O)(=O)c2ccccc2Cl)CC1	0	0
SMILES	Pf apPOL inh	mHTT-CaM PPI inh
O=C(NCC1CCN(c2cc(-c3ccncc3)[nH]n2)CC1)c1ccc(F)c(F)c1	0	0
CC(=O)NC(Nc1ccc(C)cc1[N+](=O)[O-])C(Cl)(Cl)Cl (centres undefined)	0	0
Cc1cc(C)cc(N=C2NC(=O)/C(=C/c3cccc([N+](=O)[O-])c3)S2)c1	0	0
CCOc1ccc(S(=O)(=O)NCC2CCN(Cc3ccco3)CC2)cc1F	0	0
COc1ccc(OC)c(NC(=O)CCCN2C(=O)c3ccccc3C2=O)c1	0	0
Cc1ccc2[nH]c3c(c2c1)CC(NC(=O)CC1C=CCC1)CC3 (centres undefined)	0	96.8
Cc1cccc(N2CCN(C(=O)c3cccc(Cl)c3)C(C)C2=O)c1 (centres undefined)	0	0
COc1ccc(NC(=O)C2CCN(c3ccc(C)c(Cl)c3)C2=O)cc1 (centres undefined)	0	0
Cc1c(Cl)c(C(F)(F)F)nn1CC(=O)Nc1ccc(Cl)c(Cl)c1	0	100
Cc1cc([N+](=O)[O-])nn1CCCC(=O)Nc1cc(Oc2ccc3c(c2)CCC3)cc([N+](=O)[O-])c1	0	0
N#C/C(=C\c1ccc(F)cc1)c1nc(C2CC2)cs1	0	0
CCOc1ccccc1/C=C1\N=C(c2cc(OC)c(OC)c(OC)c2)OC1=O	0	0
CN(C)CCNc1c2c(c(C#N)c3nc4ccccc4n13)CCC2	0	0
COCCC1CCN(C(=O)C(C)c2ccccc2)CC1 (centres undefined)	0	0
Cc1cc(NC(=O)CSc2nnc(-c3ccco3)c(-c3ccco3)n2)no1	0	69
O=[N+]([O-])c1cc2c(cc1CN1CCN(c3cccc(Cl)c3)CC1)OCO2	0	77.0
COc1cccc(C(=O)N2CCc3cc(OC)c(OC)cc3C2COc2ccc(C(C)C)cc2)c1 (centres undefined)	0	0
NC(=O)CC12CC3CC(C1)CC(c1ccccc1)(C3)C2	0	0
COc1ccc(C(=O)Nc2nnc(C3CC(=O)N(c4ccc(Cl)cc4)C3)o2)cc1OC (centres undefined)	0	76.4
Cc1ccc(-c2cc(C(F)(F)F)n3ncc(C(=O)N4CCC(C)CC4)c3n2)cc1	0	0
O=C1CCCC2C3CCC[N+]4([O-])CCCC(CN12)C34 (centres undefined)	0	-
CN(C)C(=O)c1cc2c(s1)CCC(C(=O)N1CCOCC1)C2 (centres undefined)	0	0
